Source: the supplement of paper PMC9262897, “Low-cost anti-mycobacterial drug discovery using engineered E. coli” (Nature Communications, 2022)
Structures can show the parent of a compound that is named as a salt. ± gives the standard deviation of the averaged measurements.

What was measured:
Assay in all cases: growth (OD600 after 10 h); higher = more growth (less inhibition)
[1] = test system: E. coli TESEC Alr+ wild-type control; conditions: compound 0.1 mM; raw OD600 reference: median of DMSO wells 0.241, cell-free background 0.041
Description: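 TESEC Mtb Alr E. coli, or the Alr+ wild-type control, in 384-well plates with Prestwick library compounds at 0.1 mM and 1% DMSO, across arabinose induction levels of 1E3 to 1E7 nM. Growth is read as OD600 after 10 h at 37 °C in triplicate biological replicates.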

E. coli TESEC Mtb Asd = conditions: compound 0.1 mM
Description: (§1)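 TESEC E. coli strains in which the native enzyme is deleted and replaced by arabinose-inducible Mtb Asd, DapB, CysH or TrpD, each grown in its selective medium. Strains were screened against the Prestwick library at 0.1 mM and 1% DMSO in 384-well format at low and high arabinose induction. Growth is read as OD600 after 10 h in triplicate.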

E. coli TESEC Mtb DapB = conditions: compound 0.1 mM
Description: as §1

[2] = test system: E. coli TESEC Alr+ wild-type control; conditions: compound 0.1 mM; raw OD600 reference: median of DMSO wells 0.49, cell-free background 0.052
Description: (§2)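 TESEC Mtb Alr E. coli (ΔaraC ΔtolC ΔentC Δalr ΔdadX, arabinose-inducible Mtb Alr) or the Alr+ wild-type control strain, grown in defined M9-fructose medium without D-alanine in 96-well plates with Prestwick library compounds at 0.1 mM and 1% DMSO. Low Alr induction is 0.1 µM arabinose and high induction is 10 mM arabinose.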

E. coli TESEC Mtb Alr = conditions: compound 0.1 mM
Description: as §2

[3] = arabinose induction (level): High, raw OD600 reference: median of DMSO wells 0.331, cell-free background 0.041
[4] = arabinose induction (level): Low, raw OD600 reference: median of DMSO wells 0.417, cell-free background 0.041
[5] = arabinose induction (level): High, raw OD600 reference: median of DMSO wells […], cell-free background 0.041
[6] = arabinose induction (level): Low, raw OD600 reference: median of DMSO wells 0.227, cell-free background 0.041
[7] = arabinose 100 nM, raw OD600 reference: median of DMSO wells 0.413, cell-free background 0.052
[8] = arabinose 10000000 nM, raw OD600 reference: median of DMSO wells […], cell-free background 0.052

Compound	growth [1]	growth (E. coli TESEC Mtb Asd; [3])	growth (E. coli TESEC Mtb Asd; [4])	growth (E. coli TESEC Mtb DapB; [5])	growth (E. coli TESEC Mtb DapB; [6])	growth [2]	growth (E. coli TESEC Mtb Alr; [7])	growth (E. coli TESEC Mtb Alr; [8])
NC[C@@H]1O[C@H](O[C@H]2[C@@H](O)[C@H](O[C@@H]3[C@@H](O)[C@H](N)C[C@H](N)[C@H]3O[C@H]3O[C@H](CN)[C@@H](O)[C@H](O)[C@H]3N)O[C@@H]2CO)[C@H](N)[C@@H](O)[C@@H]1O [Neomycin sulfate]	0.249 ± 0.0054	0.271 ± 0.043	0.389 ± 0.021	0.187 ± 0.018	0.245 ± 0.041	0.453 ± 0.037	0.4232 ± 0.0036	0.343 ± 0.013
CCN(CC)Cc1cc(Nc2ccnc3cc(Cl)ccc23)ccc1O [Amodiaquin dihydrochloride dihydrate]	0.16 ± 0.0068	0.179 ± 0.011	0.387 ± 0.051	0.209 ± 0.017	0.28 ± 0.06	0.527 ± 0.047	0.4131 ± 0.00099	0.322 ± 0.0054
Cc1ccnc2c1NC(=O)c1cccnc1N2C1CC1 [Nevirapine]	0.233 ± 0.0085	0.399 ± 0.051	0.391 ± 0.053	0.209 ± 0.012	0.243 ± 0.0097	0.507 ± 0.057	0.402 ± 0.014	0.343 ± 0.011
NCc1ccccc1CC(=O)N[C@@H]1C(=O)N2C(C(=O)O)=C(CSc3nnnn3CC(=O)O)CS[C@H]12 [Ceforanide]	0.3 ± 0.0032	0.244 ± 0.01	0.315 ± 0.033	0.182 ± 0.012	0.242 ± 0.012	0.501 ± 0.055	0.108 ± 0.033	0.303 ± 0.024
CCC[C@@H]1C[C@@H](C(=O)N[C@@H]([C@H]2O[C@H](SC)[C@H](O)[C@@H](O)[C@H]2O)[C@H](C)Cl)N(C)C1 [Clindamycin hydrochloride]	0.0527 ± 0.0012	0.0699 ± 0.0019	0.0715 ± 0.0033	0.0755 ± 0.0023	0.0766 ± 0.0063	0.0771 ± 0.0023	0.15 ± 0.014	0.0594 ± 0.0027
CC(C(=O)O)c1ccc(C(=O)c2cccs2)cc1 (configuration not stated) [Suprofen]	0.2321 ± 0.0022	0.368 ± 0.056	0.365 ± 0.054	0.213 ± 0.0048	0.196 ± 0.029	–	0.382 ± 0.01	0.3826 ± 0.0029
